Inconclusive results are not listed. Where a call stands in place of a potency, no number is given. Activity calls are given as the source filed them. Calls come from the whole dose curve; as a rule, active = well fitted cell-killing curve with a large enough effect in the repeat runs; inconclusive = weak or mixed curves, or effect the other way; inactive = flat fitted curve, though single readings scatter.
Assays:
[1] = cAMP Responsive Elements (CRE) small molecule agonists, cell-based qHTS assay: qHTS cell viability counter screen (AID 2060914); conditions: CRE-bla HEK293T viability, CellTiter-Glo luminescence, 5 h; series mostly up to 92.4 µM; note: potency is the fitted concentration of half-maximal effect;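 note: viability read after 3 h of compound exposure; nearly all actives have a fitted effect of over 50% in size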
Procedure, shortened: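 CRE-bla HEK 293T cells, plated 18 h at 37 °C, were exposed to compounds for 3 h at 37 °C/5% CO2. Viability was then measured in the same wells by CellTiter-Glo luminescence after 30 min at room temperature.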

[2] = cAMP Responsive Elements (CRE) small molecule antagonists, cell-based qHTS assay: qHTS cell viability counter screen (AID 2060913); conditions: CRE-bla HEK293T viability, CellTiter-Glo luminescence, 5 h; series mostly up to 92.4 µM; note: nearly all actives have a fitted effect of over 40% in size
Procedure, shortened: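 Cytotoxicity counter screen multiplexed with the CRE-bla antagonist read: HEK293T cells in DMEM with dialyzed FBS and 25 mM HEPES were treated 3 hrs under 0.25 uM final NKH477, then viability measured by CellTiter-Glo luminescence.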

| SMILES | Potency [1] | Potency [2] |
| --- | --- | --- |
| NC(=O)C1(N2CCCCC2)CCN(CCCN2c3ccccc3CCc3ccc(Cl)cc32)CC1 | inactive |  |
| c1c[nH]cn1 | inactive | inactive |
| CC(C)=CCCC(C)CCO (stereo not given) | inactive | inactive |
| O=S(=O)(c1cccc2cnccc12)N1CCCNCC1 | inactive | inactive |
| COc1ccc2c(c1)c(CC(=O)OC/C=C(\C)CC/C=C(\C)CCC=C(C)C)c(C)n2C(=O)c1ccc(Cl)cc1 | inactive | inactive |
| O=C(Nc1cccc(C(F)(F)F)c1)c1cc(Br)cc(Br)c1O | 27.3 µM (active) |  |
| Cc1nnc(SCC2=C(C(=O)O)N3C(=O)[C@@H](NC(=O)Cn4cnnn4)[C@H]3SC2)s1 | inactive |  |
| Cc1nccn1CC1CCc2c(c3ccccc3n2C)C1=O (stereo not given) | inactive | inactive |
| CCOC(=O)CC#N | inactive | inactive |
| [O-][N+](=Nc1ccccc1)c1ccccc1 | inactive |  |
| CC(=O)OCC(=O)[C@@]12N=C(C)O[C@@H]1C[C@H]1[C@@H]3CCC4=CC(=O)C=C[C@]4(C)[C@H]3[C@@H](O)C[C@@]12C | inactive | inactive |
| O=C(O)c1[nH]n(-c2ccc(S(=O)(=O)O)cc2)c(=O)c1N=Nc1ccc(S(=O)(=O)O)cc1 | inactive | inactive |
| N[C@@H](CS)C(=O)O | inactive | inactive |
| COc1cc(C(=O)NC2CCN(C)CC2)ccc1Nc1ncc2c(n1)N(C1CCCC1)CC(F)(F)C(=O)N2C | inactive |  |
| CC(=O)O[C@]1(C(C)=O)CC[C@H]2[C@@H]3C=C(Cl)C4=CC(=O)CC[C@]4(C)[C@H]3CC[C@@]21C | inactive |  |
| N#Cc1ccccc1 | inactive | inactive |
| O=C1CCCCCCCCCCC(=O)OCCO1 | inactive | inactive |
| c1ccc(Nc2ccccc2)cc1 | inactive |  |
| Clc1ccc(C(Cn2ccnc2)OCc2c(Cl)cccc2Cl)c(Cl)c1 (stereo not given) | inactive |  |
| CCCCCCCCCCCCCCOS(=O)(=O)O | inactive |  |

| SMILES | Potency [1] | Potency [2] |
| --- | --- | --- |
| CCc1ccc(C)cc1 | inactive |  |
| O=C1CCc2cc(OCCCCc3nnnn3C3CCCCC3)ccc2N1 | inactive |  |
| COC(=O)CC(=O)OC | inactive |  |
| O=P(O)(O)Oc1ccccc1 | inactive |  |
| c1ccc(C[P+](c2ccccc2)(c2ccccc2)c2ccccc2)cc1 | inactive |  |
| CC1CCCC(=O)C1=O (stereo not given) | inactive |  |
| CCCCOCC(C)OCC(C)O (stereo not given) | inactive |  |
| CCN(CC)C(=O)c1cc(S(=O)(=O)Cc2ccccc2)c(N2CCC(c3ccccc3)CC2)cc1N(CC)CCN(C)C | inactive |  |
| CN[C@H]1CC[C@@H](c2ccc(Cl)c(Cl)c2)c2ccccc21 | inactive |  |
| C=Cc1ccc(C(C)(C)C)cc1 | inactive |  |
| CCCOCC(C)O (stereo not given) | inactive |  |
| CCOC(C)(C)C | inactive |  |
| CC1(C)NC(=O)NC1=O | inactive |  |
| O=C(Oc1ccccc1)c1cccc(C(=O)Oc2ccccc2)c1 | inactive |  |
| CN1CCN(CCCN2c3ccccc3Sc3ccc(C(F)(F)F)cc32)CC1 | inactive |  |
| COC(=O)c1ccccc1OC | inactive |  |
| CCCCC/C=C\C/C=C\CCCCCCCC(=O)OC | inactive |  |
| CO[Si](CCCCl)(OC)OC | inactive |  |
| CO[C@]12C[C@@H](COC(=O)c3cncc(Br)c3)CN(C)[C@@H]1Cc1cn(C)c3cccc2c13 | inactive |  |
| CC(=O)CCCCn1c(=O)c2c(ncn2C)n(C)c1=O | inactive |  |

| SMILES | Potency [1] | Potency [2] |
| --- | --- | --- |
| O=C(CS)OCCOC(=O)CS | inactive |  |
| Cc1cc(=O)n(-c2ccccc2)n1C | inactive |  |
| CC12CCC(CC1)C(C)(C)O2 | inactive |  |
| CC1COc2ccccc2N1 (stereo not given) | inactive |  |
| ClC(Cl)(Br)Br | inactive |  |
| C[C@@H](N)C(=O)O | inactive |  |
| Oc1ccc(-c2ccccc2)c(Cl)c1 | inactive |  |
| CN/C(=C\[N+](=O)[O-])NCCSCc1ccc(CN(C)C)o1 | inactive |  |
| NC(CS)C(=O)O (stereo not given) | inactive |  |
| Cc1c(O)cccc1C(=O)N[C@@H](CSc1ccccc1)[C@H](O)CN1C[C@H]2CCCC[C@H]2C[C@H]1C(=O)NC(C)(C)C | inactive |  |
| CCCCC(CC)COCCCN (stereo not given) | inactive |  |
| CN1C(=O)c2ccc([N+](=O)[O-])cc2C1=O | inactive |  |
| CN(C)CC/C=C1\c2ccccc2COc2ccccc21 | inactive |  |
| CC(O)(c1ccc(Cl)cc1)c1ccc(Cl)cc1 | inactive |  |
| O=C(O)c1cccc(C(=O)O)c1C(=O)O | inactive |  |
| c1ccc2c(c1)Cc1ccccc1-2 | inactive |  |
| Cc1cc2c(s1)Nc1ccccc1N=C2N1CCN(C)CC1 | inactive |  |
| Nc1ccc(C(=O)OCCCOC(=O)c2ccc(N)cc2)cc1 | inactive |  |
| CCOC(=O)COc1ccc2c(c1)CC(NCC(O)c1cccc(Cl)c1)CC2 (stereo not given) | inactive |  |
